In the library only some 3.3% were active in any assay of this set; here they are far more common.
Casp6 inh: blocks human caspase-6 cleavage activity | inhibition, % at 12.5 µM | purified caspase-6, Z-VEID-R110 cleavage fluorescence | 0.53% of 350,000 active | P55212;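 active = mean inhibition across replicates at least about 35%, with every replicate also reaching that limit, limit read from the data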
Target sequence (P55212 24-179 limits assumed): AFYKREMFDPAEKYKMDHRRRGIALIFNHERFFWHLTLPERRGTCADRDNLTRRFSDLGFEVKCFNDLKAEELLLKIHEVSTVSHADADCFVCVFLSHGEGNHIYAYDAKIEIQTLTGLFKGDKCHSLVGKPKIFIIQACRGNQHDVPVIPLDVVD
Target sequence (P55212 194-293 limits assumed): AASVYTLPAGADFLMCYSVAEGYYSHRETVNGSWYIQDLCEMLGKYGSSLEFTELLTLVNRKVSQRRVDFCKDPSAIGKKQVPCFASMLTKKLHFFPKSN
FGF22 binding: binders of recombinant human FGF22 by thermal shift; Q9HCT0; SYPRO orange fluorescence; percent of sucrose octasulfate shift, DMSO zero; activity (Tm shift, normalised), % at 9.99 µM; 1.5% of 340,000 active; AID 651658;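 active = mean Tm shift, scaled 0 neutral to 100 positive control, at about 1.3% or above, every replicate too, limit read from the data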
Target sequence (Q9HCT0 whole entry, looked up): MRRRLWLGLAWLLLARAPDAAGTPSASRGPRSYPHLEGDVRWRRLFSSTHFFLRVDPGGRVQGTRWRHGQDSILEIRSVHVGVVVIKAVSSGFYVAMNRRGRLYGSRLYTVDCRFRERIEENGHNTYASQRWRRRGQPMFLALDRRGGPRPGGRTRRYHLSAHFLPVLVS
ERAP1 inh: ERAP1 (human) enzyme inhibition; Q9NZ08; 0.15% of 340,000 active; AID 652197; recombinant ERAP1, Leu-AMC fluorescence, 60 min; inhibition, % at 10.7 µM;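 active = mean replicate inhibition of at least 30%, or all replicates individually reaching that 30% level; inactive = mean below 30% and not every replicate reaching it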
INS-1E GSIS act: GLuc luminescence reporter in INS-1E cells, primary screen for activators of glucose-dependent secretion of insulin | AID 743287 | 0.61% of 370,000 active | INS-1E GLuc reporter insulin secretion, 2-3 h | activation, % at 16.6 µM;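 active = lowest replicate activation of at least 40%, so every replicate reaches that level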
SIRT5 inh: blocks human SIRT5 desuccinylation of peptide. Purified SirT5, succinyl-peptide AMC, trypsin-coupled fluorescence. inhibition, % at 15 µM. 1.1% of 330,000 active. AID 652115; in the data active = inhibition above about 15%
Large screens that a line does not name were inactive; ! = not confirmed by another sample.

Cn1ccs/c1=N\C(=O)Nc1cccc(Cl)c1	FGF22 binding 43
CNC[C@@H]1OCCCC[C@@H](C)Oc2ccc(NC(=O)Cc3ccccc3)cc2C(=O)N([C@H](C)CO)C[C@@H]1C	none
C[C@@H]1CCCCO[C@H](CN(C)Cc2ccc(C(F)(F)F)cc2)[C@H](C)CN([C@@H](C)CO)C(=O)c2cc(NC(=O)NC3CCCCC3)ccc2O1	none
COc1ccc(S(=O)(=O)n2cnc3ccccc32)cc1OC	Casp6 inh 61.7 (no result: INS-1E GSIS act)
CN(C)CCCNC(=S)Nc1ccc(Oc2ccccc2)cc1	none
Cc1ccc(-c2nnn(CC(=O)N(Cc3ccco3)C(C(=O)NC(C)(C)C)c3ccc(C)o3)n2)o1 (stereo unspecified)	SIRT5 inh 18.2
CN(Cc1ccccc1)C(=O)c1ncn(C)c1C(=O)N(C)Cc1ccccc1	ERAP1 inh 31
CCn1cnc2c(Nc3cccc(Cl)c3)nc(C#N)nc21	none
CCOc1cccc2sc(N(CCCN(C)C)C(=O)c3ccc(S(=O)(=O)N(C)c4ccccc4)cc3)nc12	FGF22 binding 44
Cc1ccccc1C(=O)NCCN1CCOCC1	FGF22 binding 44
CCCNC(=O)N1[C@H](CO)[C@@H]2c3ccccc3N(C(=O)Nc3ccccc3)C[C@@H]21	none (no result: Casp6 inh, FGF22 binding, ERAP1 inh, SIRT5 inh)
CCC(C)NC(=O)/C=C/c1cccs1 (stereo unspecified)	SIRT5 inh 16.8 (no result: INS-1E GSIS act)
c1ccc(-c2cc3c(N4CCN(c5ccccc5)CC4)ncnc3s2)cc1	none
Cc1cccc(S(=O)(=O)N(C)C[C@H]2OCc3cn(nn3)CCCC(=O)N([C@H](C)CO)C[C@H]2C)c1	none
NS(=O)(=O)c1ccc(NCC2COc3ccccc3O2)c([N+](=O)[O-])c1 (stereo unspecified)	FGF22 binding 43
C[C@@H]1CN([C@@H](C)CO)C(=O)c2cccc(NS(=O)(=O)c3cn(C)cn3)c2O[C@H]1CN(C)Cc1ccc(C(=O)O)cc1	none
COc1cc(/C=C2\NC(=O)NC2=O)cc(Br)c1OC	SIRT5 inh 17
CCNC(=O)C[C@@H]1CC[C@@H]2[C@H](COC[C@H](O)CN2C(=O)Nc2ccc(C(F)(F)F)cc2)O1	none
CN(C(=O)C1Cc2c(-c3ccc(Cl)cc3)ccnc2O1)c1ccccc1 (stereo unspecified)	FGF22 binding 24.8
O=C1CN(S(=O)(=O)Cc2ccccc2)C[C@H]2[C@@H](c3ccc(C#CCC4CCCC4)cc3)[C@@H](CO)N12	SIRT5 inh 15.5 (no result: FGF22 binding)
COc1ccc(C(=O)Nc2ccc3ccccc3c2)c(OC)c1	Casp6 inh 43
Cc1ccc(S(=O)(=O)N(C)C[C@@H]2OCCCC[C@@H](C)Oc3ccc(NS(=O)(=O)c4ccccc4)cc3C(=O)N([C@H](C)CO)C[C@H]2C)cc1	SIRT5 inh 22
Cc1ccc(OCC(=O)NC(=S)Nc2cccc(NC(=O)c3ccc(Cl)cc3Cl)c2)cc1	none (no result: Casp6 inh, FGF22 binding, ERAP1 inh, SIRT5 inh)
O=S(=O)(c1ccc(F)cc1)c1nc(-c2ccco2)oc1Nc1ccccc1	SIRT5 inh 112.0
CC(C)(C)OC(=O)NOCC(=O)N(Cc1ccccc1)CC(O)COc1ccccc1 (stereo unspecified)	none (no result: INS-1E GSIS act)
O=C(COC(=O)c1cccc(O)c1)NCc1ccc2c(c1)OCO2	none
O=C(c1ccc([N+](=O)[O-])cc1)N(c1ccccn1)c1ccccn1	SIRT5 inh 20
Cc1nc2ccccc2n1CC(O)COc1ccc(Br)cc1 (stereo unspecified)	FGF22 binding 44
CC(=O)Nc1nc(C)nc(-c2ccccc2OC(C)=O)n1	INS-1E GSIS act 45
C[C@@H]1CN([C@H](C)CO)C(=O)c2cc(C#C[C@@H](C)O)cnc2O[C@@H]1CN(C)C(=O)c1ccccc1F	none
CN(C(=O)Cn1nc(C(=O)O)c2ccccc2c1=O)c1ccccc1	none
O=C1N[C@H](c2ccccc2)COCc2cnnn2CC[C@@H]1Cc1ccc(-c2ccccc2)cc1	none (no result: Casp6 inh, FGF22 binding, ERAP1 inh, SIRT5 inh)
C[C@@H]1CCCCO[C@H](CN(C)S(=O)(=O)c2cccs2)[C@@H](C)CN([C@H](C)CO)C(=O)c2cc(NC(=O)Nc3ccc4c(c3)OCO4)ccc2O1	none

Screens deposited in PubChem by Broad Institute.
